Experimental data: PubChem BioAssay (NCI)
Compounds without any hit were thinned out: in the full panel of roughly 79,000, 15% have a hit. Rule as the data show it: active = growth inhibition above about 70%; inactive = the rest.

Tests used:
[1] = NCI Yeast Anticancer Drug Screen. Data for the rad50 strain (AID 155);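 also: 0% = growth of vehicle-only cultures of the same strain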; conditions: S. cerevisiae rad50 strain growth inhibition; at 50.0 µM; stronger effect = higher value
Outline: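 Cells are treated with compound, grown, and their growth is then scored against vehicle-only cultures of the same repair-deficient yeast strain.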

[2] = NCI Yeast Anticancer Drug Screen. Data for the mec2-1 strain (AID 157); conditions: S. cerevisiae mec2-1 strain, at 50.0 µM, stronger effect = higher value
Outline: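 Test agents were screened against the mec2-1 yeast strain, with defined DNA repair or cell cycle alteration. Growth was scored as inhibition against vehicle-only controls.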

[3] = NCI Yeast Anticancer Drug Screen. Data for the sgs1 mgt1 strain (AID 161);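 also: 0% = growth of cultures given vehicle only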; conditions: S. cerevisiae sgs1 mgt1 strain, at 50.0 µM, stronger effect = higher value
Outline: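 Inhibition of yeast growth, normalised to vehicle-treated controls, is reported for a strain bearing genetic alterations in DNA damage repair.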

[4] = NCI Yeast Anticancer Drug Screen. Data for the cln2 rad14 strain (AID 165);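 also: 0% = growth equal to vehicle treated cultures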; conditions: S. cerevisiae cln2 rad14 strain, at 50.0 µM, stronger effect = higher value
Outline: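 Growth of compound-exposed yeast (cln2 rad14 genotype) measured and expressed as inhibition relative to vehicle.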

[5] = NCI Yeast Anticancer Drug Screen. Data for the bub3 strain (AID 167); conditions: S. cerevisiae bub3 mutant strain, at 50.0 µM, stronger effect = higher value
Outline: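 Part of a panel of yeast mutants defective in DNA damage repair or cell cycle regulation. Each strain is grown with compound, and inhibition is calculated relative to solvent-treated cultures.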

[6] = NCI Yeast Anticancer Drug Screen. Data for the mlh1 rad18 strain (AID 175); conditions: S. cerevisiae mlh1 rad18 strain growth inhibition; at 50.0 µM; stronger effect = higher value
Outline: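 In this whole-cell yeast screen, a strain with altered DNA damage repair is challenged with compound, and its growth is measured against matched vehicle-treated controls.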

Measured: growth inhibition

O=C(CC1=NC2NN(c3ccccc3)C(=O)C2=C1CC(=O)c1ccc([N+](=O)[O-])cc1)c1ccc([N+](=O)[O-])cc1 (stereo unspecified)
inactive: [1] 42.1% | [2] -11.4% | [3] 3.4% | [4] 2.7% | [5] 19.9% | [6] 32%

CC(=O)c1cnn(C(N)=O)c1C
inactive: [1] -42.6% | [2] -18.5% | [3] -23.7% | [4] -46.5% | [5] 13.5% | [6] -5.75%

CC1CCCC1N (stereo unspecified)
inactive: [1] -13.7% | [2] -12.5% | [3] -24.5% | [4] -27.1% | [5] -5.85% | [6] -7.5%

NC(=O)c1nnn(-c2ccccc2)n1
inactive: [1] -9.75% | [2] -8.9% | [3] -10% | [4] -12.3% | [5] -5.75% | [6] -12.7%

C=C1C(=O)O[C@@H]2/C=C(/C)[C@@H](OC(C)=O)C[C@@H](O)/C(C)=C\[C@@H](OC(=O)[C@]3(C)O[C@@H]3C)[C@@H]12
inactive: [1] 11.3% | [2] -0.85% | [3] 16.2% | [4] 20.5% | [5] 13.4% | [6] -63.6%

C[C@@]1(CO)CCc2c(c3ccccc3oc2=O)O1
inactive: [1] 2.2% | [2] 6.45% | [3] 9.55% | [4] 8% | [5] 1.8% | [6] -6.35%

CCC(COCC(CC)C(=O)O)C(=O)O (stereo unspecified)
inactive: [1] 11.3% | [2] 1.1% | [3] 18.6% | [4] 19.1% | [5] 12.7% | [6] 15.2%

Cn1c(=O)c2conc2n(-c2ccc(Cl)cc2)c1=O
inactive: [1] 11.2% | [2] -0.1% | [3] -12.2% | [4] -19.9% | [5] 2.55% | [6] -3.25%

CN(C)Cc1cc(C=O)cc(CN(C)C)c1O
inactive: [1] 10.3% | [2] 4.6% | [3] -29.2% | [4] 13.4% | [5] 10.7% | [6] 5.8%

CCCCOC(=O)C(=O)C(CC(CC)C(=O)c1ccccc1)C(=O)C=C(C)C (stereo unspecified)
inactive: [1] -28.9% | [2] -8.5% | [3] -9.55% | [4] -15.2% | [5] -13.6% | [6] 15.2%

Cc1cccc(N=Cc2ccc(Cl)cc2Cl)c1C
inactive: [1] 34.6% | [2] 20.1% | [3] 26.7% | [4] 28.6% | [5] 19% | [6] 31.6%

CNC(=O)CCCCC(=O)NC
inactive: [1] -5.65% | [2] -7.9% | [3] -2.7% | [4] 6.15% | [5] -10.8% | [6] -19.2%

CCNC(=O)C(CC)(CO)CO
inactive: [1] -16.4% | [2] -3.4% | [3] -3.95% | [4] 6.2% | [5] 0.65% | [6] 4.5%

CC(=O)Nc1cc2c3c(c1)CCCN3CCC2
inactive: [1] -24.4% | [2] -14.8% | [3] -38.2% | [4] 25.9% | [5] 27.6% | [6] -3.6%

CCC1C(OC)=CC(CC)(CO)C=C1OC (stereo unspecified)
inactive: [1] 4.35% | [2] -3.45% | [3] 6.15% | [4] 14.2% | [5] 6.8% | [6] -6.3%

CCOc1ccc(NC(=O)COc2ccc(Cl)cc2Cl)cc1
inactive: [1] 14.9% | [2] 22.3% | [3] 23.5% | [4] 18.4% | [5] 26.1% | [6] 14.9%

CCCCCCCCCCCCCCCCSCCOC(=O)C1C2CCC(O2)C1C(=O)O (stereo unspecified)
inactive: [1] 55.9% | [2] -18.4% | [3] 10.4% | [4] 13.9% | [5] 30.2% | [6] 37.6%

Cn1c2ccccc2n2c(=O)c(-c3ccc(Cl)cc3)nnc12
inactive: [1] -4.95% | [2] 10.9% | [3] -5.15% | [4] -6.15% | [5] -11.2% | [6] -35.4%

CSC1(C)C(=O)Nc2ccc(C(F)(F)F)cc21 (stereo unspecified)
inactive: [1] 9.35% | [2] 4.8% | [3] -0.05% | [4] 17.7% | [5] -6.15% | [6] 0.1%

O=C(Nc1ccc(Br)cc1)C(=O)C(C(=O)c1ccc(Cl)c(Cl)c1)C1OC(=O)c2ccccc21 (stereo unspecified)
inactive: [1] 59.1% | [2] 42.5% | [3] 36.6% | [4] 64.5% | [5] 47.3% | [6] 36.7%

CN/N=C(/CC(=O)c1sc(NNC(C)=O)nc1C)C(=O)Nc1ccc(OC)cc1OC
inactive: [1] 15.7% | [2] -14.5% | [3] 3.2% | [4] 15.4% | [5] 15% | [6] -2.15%
